Among the data in PubChem BioAssay are z-score and composite z-score values, retold here.

Structures are written as SMILES. Active and inactive are the calls of the source.

The nature of test [1]: E. coli DRC41 culture turbidity changes, primary screen, E. coli filamentation inducer project, strain DRC41, OD650, 48 h (AID 1152).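 Further: E. coli MC1000 strain DRC41 lacking acrAB efflux pump and sulA.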 The settings on record: E. coli DRC41 (acrAB sulA), higher = more signal, called active from +8 up or from −8 down.
Test [2] in a line: small-molecule binders of probe aLefty1, primary screen, biochemical, small-molecule microarray, 635/667 nm fluorescence (AID 1153).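 Further: score merges spot fluorescence with signal-to-noise ratio from the scanned slide images.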 As to conditions: higher = more signal.
The nature of test [3]: PSAC antagonists in infected red cells, primary screen, cell-based, P. falciparum Indochina, OD700, 1 h (AID 1154). As to conditions: P. falciparum Indochina infected RBC osmotic lysis, higher = more signal, called active from +8 up or from −8 down.
A short description of test [4]: PSAC antagonists in infected red cells, primary screen, cell-based, P. falciparum Indochina, OD700, 2 h (AID 1155).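 Further: lysis reports solute entry through the parasite surface anion channel PSAC; channel blockers reduce lysis of infected cells.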 The settings on record: P. falciparum Indochina infected erythrocytes, osmotic lysis OD700; higher = more signal, called active from +8 up or from −8 down.
Test [5] can be described thus: osmotic lysis modulators in infected erythrocytes, primary screen, PSAC antagonist project, cell-based, P. falciparum Indochina, OD700, 3 h (AID 1156). As to conditions: higher = more signal, called active from +8 up or from −8 down.
Test [6] is described as follows: PSAC antagonists in infected red cells, primary screen, cell-based, P. falciparum Indochina, OD700, 18 h (AID 1157). As to conditions: P. falciparum Indochina infected erythrocytes, osmotic lysis OD700, 18 h; higher = more signal, called active from +8 up or from −8 down.
Test [7] can be described thus: modulators of S6 phosphorylation in cells, primary screen, cell-based, A549, cytoblot, luminescence, serum-stimulated (AID 1158).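 Further: serum-stimulated A549 lung adenocarcinoma cells; signal is phosphorylated S6 detected by cytoblot immunostaining with HRP secondary.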 As to conditions: A549 phospho-S6 cytoblot, 5 h, higher = more signal.
Test [8] concerns the target NADPH oxidase 2 (Homo sapiens) (UniProt P04839). Nature of the test: NOX2-dependent H2O2 signal modulators, primary screen, NOX inhibitor project, cell-based, HEK293-NOX2, PMA-stimulated, Amplex Red fluorescence (AID 1159). Further: test concentration not given here. The settings on record: 45 min, higher = more signal, called active from +8 up or from −8 down.
Test [9] concerns the target NADPH oxidase 4 (Homo sapiens) (UniProt Q9NPH5). Put plainly: NOX4-dependent H2O2 signal modulators, primary screen, NOX inhibitor project, cell-based, HEK293-NOX4, tetracycline-induced, Amplex Red fluorescence (AID 1160). The settings on record: 45 min, higher = more signal, called active from +8 up or from −8 down.
The target in test [10] is NADPH oxidase 5 (Homo sapiens) (UniProt Q96PH1). Put plainly: NOX5-dependent H2O2 signal modulators, primary screen, NOX inhibitor project, cell-based, HEK293-NOX5, Amplex Red fluorescence (AID 1161). As to conditions: HEK293-NOX5, ionomycin, 45 min, higher = more signal.
NADPH oxidase 5 (Homo sapiens), sequence (Q96PH1 whole entry, looked up): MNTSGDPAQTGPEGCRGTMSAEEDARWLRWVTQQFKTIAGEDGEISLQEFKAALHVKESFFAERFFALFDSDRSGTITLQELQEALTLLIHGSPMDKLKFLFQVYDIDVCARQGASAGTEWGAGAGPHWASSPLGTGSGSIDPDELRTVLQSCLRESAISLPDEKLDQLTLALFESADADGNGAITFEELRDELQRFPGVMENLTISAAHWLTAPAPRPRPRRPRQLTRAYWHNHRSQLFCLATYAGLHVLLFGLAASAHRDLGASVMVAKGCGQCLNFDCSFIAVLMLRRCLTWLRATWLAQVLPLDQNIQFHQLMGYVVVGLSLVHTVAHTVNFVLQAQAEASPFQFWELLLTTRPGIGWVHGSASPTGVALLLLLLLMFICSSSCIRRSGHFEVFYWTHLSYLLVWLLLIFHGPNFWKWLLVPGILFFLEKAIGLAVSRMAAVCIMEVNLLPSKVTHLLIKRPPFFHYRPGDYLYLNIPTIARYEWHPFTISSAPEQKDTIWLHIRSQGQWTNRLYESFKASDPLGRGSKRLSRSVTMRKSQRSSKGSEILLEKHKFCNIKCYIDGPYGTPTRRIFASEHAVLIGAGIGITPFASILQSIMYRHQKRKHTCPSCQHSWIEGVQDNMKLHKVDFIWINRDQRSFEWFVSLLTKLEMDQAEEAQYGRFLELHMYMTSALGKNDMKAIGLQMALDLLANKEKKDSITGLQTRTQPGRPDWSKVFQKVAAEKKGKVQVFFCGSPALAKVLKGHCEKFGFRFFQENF
The nature of test [11]: A549 cell viability effects, profiling panel, calcein-AM fluorescence, 48 h, basal (AID 1162). Further: test concentration not given here. As to conditions: higher = more signal.
A short description of test [12]: adipocyte viability effects, profiling panel, cell-based, 3T3-L1 adipocytes, calcein-AM fluorescence, 48 h, basal (AID 1163). Further: test concentration not given here. As to conditions: 3T3-L1 adipocytes viability, higher = more signal.
Test [13] is described as follows: HepG2 cell viability effects, profiling panel, calcein-AM fluorescence, 48 h, basal (AID 1164). Further: test concentration not given here. As to conditions: higher = more signal.
Test [14] can be described thus: MM1S cell viability effects, profiling panel, calcein-AM fluorescence, 48 h, basal (AID 1165).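 Further: viability of MM1S multiple myeloma cells under basal unstimulated conditions; test concentration not given here.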 As to conditions: higher = more signal.
Test [15] is described as follows: basal RPMI8226 viability, no added stimulus, profiling panel, cell-based, calcein-AM fluorescence, 48 h, PK04 Diversity Set (AID 1166).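 Further: cells grown under basal conditions without added stimulus; test concentration not given here.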 The settings on record: RPMI8226 myeloma viability, higher = more signal.
Test [16] is described as follows: basal HepG2 mitochondrial membrane potential changes, profiling panel, cell-based, JC-1 fluorescence, 24 h, 100 nL compound (AID 1167). Further: test concentration not given here. As to conditions: higher = more signal.
Test [17] can be described thus: basal 3T3-L1 adipocyte mitochondrial potential changes, profiling panel, cell-based, JC-1 fluorescence, 3T3-L1 adipocytes, 24 h, 100 nL compound (AID 1168). Further: test concentration not given here. As to conditions: JC-1 mitochondrial fluorescence, higher = more signal, called active from +8 up or from −8 down.
A short description of test [18]: basal RPMI8226 mitochondrial membrane potential changes, profiling panel, cell-based, JC-1 fluorescence, 24 h, 100 nL compound (AID 1169). Further: test concentration not given here. As to conditions: RPMI8226 myeloma, JC-1 mitochondrial potential fluorescence, higher = more signal.
Test [19] can be described thus: basal MM1S mitochondrial membrane potential changes, profiling panel, cell-based, JC-1 fluorescence, 24 h, 100 nL compound (AID 1170). Further: test concentration not given here. The settings on record: higher = more signal.
Test [20] in a line: A549 lung cancer cell viability effects, profiling panel, resazurin fluorescence, 24 h, PK04 Diversity Set (AID 1171). Further: test concentration not given here. As to conditions: higher = more signal, called active from +8 up or from −8 down. Background: Resazurin is reduced to fluorescent resorufin, in cell work by metabolically active cells.

NADPH oxidase 2 (Homo sapiens), sequence (P04839 whole entry, looked up): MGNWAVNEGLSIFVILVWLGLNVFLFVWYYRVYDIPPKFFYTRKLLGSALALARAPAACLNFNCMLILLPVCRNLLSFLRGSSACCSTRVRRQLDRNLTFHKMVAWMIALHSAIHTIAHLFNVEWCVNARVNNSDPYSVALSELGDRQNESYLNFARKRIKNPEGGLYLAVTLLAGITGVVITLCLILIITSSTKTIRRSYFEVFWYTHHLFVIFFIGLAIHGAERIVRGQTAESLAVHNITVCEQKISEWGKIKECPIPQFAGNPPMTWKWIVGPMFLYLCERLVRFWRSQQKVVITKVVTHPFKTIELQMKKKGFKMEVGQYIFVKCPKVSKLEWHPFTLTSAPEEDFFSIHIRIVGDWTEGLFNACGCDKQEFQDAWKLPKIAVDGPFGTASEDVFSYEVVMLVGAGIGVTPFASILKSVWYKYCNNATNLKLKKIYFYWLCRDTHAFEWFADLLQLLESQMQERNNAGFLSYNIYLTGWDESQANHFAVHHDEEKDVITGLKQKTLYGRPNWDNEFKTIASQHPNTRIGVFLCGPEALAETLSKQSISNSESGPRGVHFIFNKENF
NADPH oxidase 4 (Homo sapiens), sequence (Q9NPH5 whole entry, looked up): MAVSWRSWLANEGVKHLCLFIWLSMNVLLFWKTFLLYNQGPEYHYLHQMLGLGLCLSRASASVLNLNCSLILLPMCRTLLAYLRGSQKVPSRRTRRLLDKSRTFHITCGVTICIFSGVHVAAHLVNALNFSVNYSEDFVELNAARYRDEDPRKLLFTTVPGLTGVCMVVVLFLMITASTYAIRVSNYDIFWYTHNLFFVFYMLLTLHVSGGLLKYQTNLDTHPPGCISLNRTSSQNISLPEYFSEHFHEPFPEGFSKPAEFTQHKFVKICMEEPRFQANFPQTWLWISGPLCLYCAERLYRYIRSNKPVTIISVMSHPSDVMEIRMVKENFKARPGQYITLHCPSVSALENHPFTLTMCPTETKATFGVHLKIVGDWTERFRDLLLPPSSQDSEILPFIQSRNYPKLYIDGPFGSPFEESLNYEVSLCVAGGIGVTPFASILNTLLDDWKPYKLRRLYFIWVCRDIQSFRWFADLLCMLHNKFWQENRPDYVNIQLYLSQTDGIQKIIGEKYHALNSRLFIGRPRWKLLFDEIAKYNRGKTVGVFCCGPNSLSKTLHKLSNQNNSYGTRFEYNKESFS

Consider `[N-]=[N+]=NCc1ccccc1C[C@]1(C(=O)O)COC(c2ccc(OCCCO)cc2)=N1`, for which the z-score in test [1] is 0.0626 (inactive); in test [3] it was 5.11 (inactive); in test [4], 0.179 (inactive); in test [5] it was 1.56 (inactive); in [6], -0.315 (inactive); in test [7] it was 0.49. In addition, the z-score is 0.0988 (inactive) in test [8]; 1.27 (inactive) in test [9]; 0.641 in test [10]; 0.608 in test [11]; -0.379 in [12]; 0.383 in [13]. Besides, the z-score in test [14] is -0.175; in [15], 0.345; in test [16], -0.578; in test [17], -0.634 (inactive); in [18], -0.285; in test [19] it was -0.261. Besides, in test [20], the z-score was 0.0946 (inactive). In addition, the composite z-score in [2] worked out at 0.118.
For the compound `[N-]=[N+]=Nc1ccccc1[C@@H]1OC(c2ccc(OCCCO)cc2)=N[C@]1(Cc1ccccc1)C(N)=O`, the z-score was 1.7 (inactive) in test [1]; 30.7 (active) in test [3]; 31.3 (active) in [4]; 2.22 (inactive) in test [5]; 3.17 (inactive) in [6]; -0.414 in [7]. Moreover, the z-score in [8] was 0.865 (inactive); in test [9] it was 0.46 (inactive); in test [10], -1.48; in test [11], 0.289; in test [12] it was -0.186; in test [13], 0.765. For the same compound, the z-score was -0.835 in test [14]; -2.14 in [15]; 0.308 in [16]; 0.119 (inactive) in [17]; -0.719 in test [18]; -0.789 in test [19]. For the same compound, the z-score in [20] is -0.199 (inactive). In addition, the composite z-score in [2] was 0.0576.
For the compound `C=CC[C@]1(C(=O)NCCCOC)N=C(c2ccc(OCCCO)cc2)O[C@H]1c1ccccc1`, the z-score in [1] is 0.898 (inactive); in test [3] it was 12.3 (active); in [4], 0.912 (inactive); in test [5], 0.932 (inactive); in test [6] it was 0.643 (inactive); in test [7], 0.727. Also, the z-score is -2.35 (inactive) in [8]; -0.164 (inactive) in test [9]; -0.87 in test [10]; 0.0753 in test [11]; 0.301 in test [12]; -1.1 in test [13]. In addition, the z-score in test [14] is -0.464; in [15], 0.511; in test [16], 0.238; in test [17], 0.171 (inactive); in test [18] it was -0.446; in [19] it was -0.607. Besides, the z-score in test [20] is 1.32 (inactive). Also, in test [2], the composite z-score is -0.0172.
For the compound `COCCOC(=O)N1C(=O)[C@@]2(c3cc(C#CC4(O)CCCCCC4)ccc31)[C@H](c1ccccc1OCCO)N1[C@H](c3ccccc3)[C@H](c3ccccc3)OC(=O)[C@H]1[C@@H]2C(=O)N1CCCCCCC1`, the z-score was 0.499 (inactive) in [1]; 0.257 (inactive) in test [3]; 0.755 (inactive) in [4]; 0.196 (inactive) in test [5]; 0.653 (inactive) in test [6]; 0.119 in test [7]. Further, the z-score was 0.297 (inactive) in test [8]; 0.104 (inactive) in test [9]; 1.13 in test [10]; -0.971 in [11]; 0.723 in [12]; 0.818 in test [13]. Besides, the z-score was -1.45 in test [14]; -1.99 in test [15]; -0.286 in [16]; 0.454 (inactive) in test [17]; -0.557 in test [18]; -1.34 in test [19]. In addition, the z-score in [20] was -0.141 (inactive). The compound also displayed a composite z-score in [2] of 2.49.
Consider `CC(=O)NCCCC[C@@H]1NC(=O)[C@@H]2C[C@H](C(=O)NCCCCCC[N+](C)(C)C)[C@H](c3ccc(O)cc3)N2C1=O`, for which the z-score in [1] is -0.303 (inactive); in test [3], 1.5 (inactive); in [4] it was 0.0681 (inactive); in test [5], -3.5 (inactive); in test [6], 0.0574 (inactive); in test [7], -0.879. Besides, the z-score is 0.881 (inactive) in test [8]; 0.983 (inactive) in test [9]; 0.139 in [10]; 0.131 in test [11]; -0.348 in test [12]; -0.611 in test [13]. Besides, the z-score in test [14] is 0.258; in test [15], -0.539; in test [16], -1.33; in [17] it was 0.164 (inactive); in test [18], 0.169; in test [19] it was -0.5. The z-score in [20] is -0.557 (inactive). In test [2], this compound gave a composite z-score of 0.102.
